Assay [1] addresses Thyrotropin receptor (Homo sapiens) (UniProt P16473). Nature of the assay: qHTS assay to identify small molecule agonists of the thyroid stimulating hormone receptor (TSHR) signaling pathway (AID 1224843; calls by dose curve; also: nearly all actives have a fitted effect of over 45% in size). A digest of the protocol:
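HEK293 cells stably bearing the thyrotropin receptor were plated at 800 cells/well and challenged with compound (30 min, RT). Accumulated cAMP was quantified via cAMP-d2 competing for cryptate-tagged antibody.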
(In general: Quantitative high-throughput screening tests each substance at several concentrations.)

Assay [2] can be described thus: qHTS assay to identify small molecule agonists of H2AX (AID 1224845; active = well fitted activation curve with a large enough effect in the signal ratio in the repeat runs, not every such curve was filed as active; the % refers to the signal ratio). In a few lines:
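Phospho-H2AX Ser139 measured by HTRF (ex 320 nm; em 665 and 620 nm) after 24 hr antibody incubation. Compounds, 15 concentrations, 0.76% DMSO, were applied to CHO-K1 cells for 3hr at 37C before lysis.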

Assay [3] in a line: qHTS assay to identify small molecule agonists of the hypoxia (HIF-1) signaling pathway (AID 1224846; active = well fitted activation curve with a large enough effect in the signal ratio in the repeat runs, not every such curve was filed as active; the % refers to the signal ratio). In a few lines: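 Hypoxia-pathway activation was scored as increased beta-lactamase from an HRE-controlled reporter in ME-180 cells; plated at 2,000 cells per well with 0.5% dialyzed FBS, they were exposed 17 hrs to compounds and then given CCF4-AM.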
Assay [4] in a line: qHTS assay to identify small molecule agonists of H2AX - cell viability counter screen (AID 1224847; calls by dose curve;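 also: wild-type CHO-K1 cells; top concentration of the series differs between compounds; nearly all actives have a fitted effect of over 30% in size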). A digest of the protocol:
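After overnight plating of 1000 CHO-K1 cells per well, a 15-concentration compound series was applied for 3 hr at 37C. Luminescence from CellTiter-Glo, read following 30 min at room temperature, reflected cell viability.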

Assay [5] is described as follows: qHTS RealTime-Glo MT Cell Viability Assay in HEK293 cells - 32 hour (AID 1224868). Also: nearly all actives have a fitted effect of over 50% in size. Also: potency is read from the fitted curve at half-maximal effect. In a few lines:
(§1)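 Cells + reagent dispensed (600 cells/well, HEK293) → 5 h at 37 C/5% CO2 → 23 nL compound in DMSO pinned → 40 h at 37 C → luminescence read at 0, 8, 16, 24, 32, 40 h.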

Assay [6] is described as follows: A CellTox Green Cytotoxicity Assay to monitor cytotoxicity in HEK293 cells - 0 hour (AID 1224869). Also: nearly all actives have a fitted effect of over 50% in size. A digest of the protocol: (§2)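 Seeding of HEK293 cells together with cytotoxicity dye preceded a 5 h incubation at 37 C/5% CO2. Test compounds in DMSO were then added and fluorescence monitored across 40 h.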
The nature of assay [7]: qHTS RealTime-Glo MT Cell Viability Assay in HepG2 cells - 40 hour (AID 1224870). Also: nearly all actives have a fitted effect of over 50% in size. A digest of the protocol:
(§3)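 Real-time viability: cells seeded at 600 per well together with NanoLuc and cell-permeant prosubstrate, compounds added after 5 h incubation. Luminescence tracked at 0, 8, 16, 24, 32 and 40 h of exposure.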

Assay [8] in a line: A CellTox Green Cytotoxicity Assay to monitor cytotoxicity in HEK293 cells - 40 hour (AID 1224871). Also: nearly all actives have a fitted effect of over 45% in size. In a few lines: as §2
Assay [9] is described as follows: qHTS RealTime-Glo MT Cell Viability Assay in HEK293 cells - 16 hour (AID 1224872). Also: nearly all actives have a fitted effect of over 50% in size. Also: potency is read from the fitted curve at half-maximal effect. In a few lines:
as §1

The nature of assay [10]: qHTS RealTime-Glo MT Cell Viability Assay in HEK293 cells - 40 hour (AID 1224874). Also: nearly all actives have a fitted effect of over 50% in size. Also: potency is read from the fitted curve at half-maximal effect. As to conditions: RealTime-Glo luminescence; max response: hits give low values. In a few lines:
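Tox21 screen in HEK293 using RealTime-Glo MT chemistry, with cells and reagent co-dispensed. Luminescence proportional to viable cell number was captured at intervals during 40 h compound exposure at 37 C.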

Assay [11] in a line: A CellTox Green Cytotoxicity Assay to monitor cytotoxicity in HEK293 cells - 24 hour (AID 1224875). Also: nearly all actives have a fitted effect of over 45% in size. A digest of the protocol:
as §2

Assay [12] can be described thus: A CellTox Green Cytotoxicity Assay to monitor cytotoxicity in HepG2 cells - 16 hour (AID 1224876). Also: nearly all actives have a fitted effect of over 45% in size. Also: potency is read from the fitted curve at half-maximal effect. In a few lines:
(§4)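 Nonlytic assay: viable cells exclude the dye, so fluorescence scales with cell death. HepG2 at 600 cells/well, compounds added after 5 h, signal read across 40 h.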

Assay [13] can be described thus: qHTS RealTime-Glo MT Cell Viability Assay in HepG2 cells - 32 hour (AID 1224877). Also: nearly all actives have a fitted effect of over 55% in size. Also: potency is read from the fitted curve at half-maximal effect. A digest of the protocol: (§5)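 Real-time, nonlytic viability: 600 HepG2 cells/well mixed with NanoLuc enzyme plus prosubstrate; 5 h settle, compound (DMSO) added by pintool; luminescence monitored over 40 h at 37 C.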
The nature of assay [14]: A CellTox Green Cytotoxicity Assay to monitor cytotoxicity in HepG2 cells - 24 hour (AID 1224878). Also: nearly all actives have a fitted effect of over 45% in size. Also: potency is read from the fitted curve at half-maximal effect. In a few lines:
as §4

A short description of assay [15]: A CellTox Green Cytotoxicity Assay to monitor cytotoxicity in HepG2 cells - 40 hour (AID 1224879). Also: nearly all actives have a fitted effect of over 40% in size. Also: potency is read from the fitted curve at half-maximal effect. A digest of the protocol: as §4
Assay [16] is described as follows: qHTS RealTime-Glo MT Cell Viability Assay in HepG2 cells - 24 hour (AID 1224867). Also: nearly all actives have a fitted effect of over 50% in size. Also: potency is read from the fitted curve at half-maximal effect. A digest of the protocol:
as §5

Assay [17] can be described thus: qHTS RealTime-Glo MT Cell Viability Assay in HepG2 cells - 8 hour (AID 1224873). Also: nearly all actives have a fitted effect of over 55% in size. A digest of the protocol: as §3
The nature of assay [18]: qHTS assay to identify small molecule agonists of the estrogen related receptor (ERR) signaling pathway from Tox21 library (AID 1224849; calls by dose curve; also: nearly all actives have a fitted effect of over 15% in size). Particulars: ERR reporter cell line, ONE-Glo luciferase, 18 h; at 92.4 µM (top of the series) unless noted. In a few lines:
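Six hours post-seeding at 37 C/5% CO2, ERR cells receive DMSO-solubilised compounds; after 18 h at 37 C, ONE-Glo reagent is applied and luminescence recorded.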

Assay [19] is described as follows: qHTS assay to identify small molecule agonists of the hypoxia (HIF-1) signaling pathway - cell viability counter screen (AID 1224844; calls by dose curve; also: nearly all actives have a fitted effect of over 50% in size). In a few lines: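 Multiplexed with the HRE beta-lactamase assay, this viability read used CellTiter-Glo luminescence (30 min, RT) on HRE-bla ME-180 cells treated 17 hrs with compounds in 0.5% dialyzed FBS medium.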
A short description of assay [20]: qHTS assay to identify small molecule antagonists of the estrogen related receptor (ERR) signaling pathway from Tox21 library (AID 1224848). Also: nearly all actives have a fitted effect of over 50% in size. In a few lines:
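Reading was by luminescence 30 min after ONE-Glo addition. Before that, ERR cells at 2,000 per well had rested 6 h at 37 C/5% CO2 and then received pin-tooled compounds in DMSO for 18 h at 37 C.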

The values below come from PubChem BioAssay (Tox21).

Unmarked numbers belong to inactive results. Inconclusive results are not listed. Calls of active or inactive are those of the source. Unless noted, calls follow the shape of the dose curve; as a rule, active = well fitted curve in the direction sought with a large enough effect in the repeat runs; inconclusive = weak or mixed curves; inactive = no such curve, though single readings can be large; an effect the other way counts as inactive or inconclusive.
% is scaled to controls: 0 for no effect and ±100 for the full control effect.

Sequence of Thyrotropin receptor (Homo sapiens) (P16473 whole entry, looked up): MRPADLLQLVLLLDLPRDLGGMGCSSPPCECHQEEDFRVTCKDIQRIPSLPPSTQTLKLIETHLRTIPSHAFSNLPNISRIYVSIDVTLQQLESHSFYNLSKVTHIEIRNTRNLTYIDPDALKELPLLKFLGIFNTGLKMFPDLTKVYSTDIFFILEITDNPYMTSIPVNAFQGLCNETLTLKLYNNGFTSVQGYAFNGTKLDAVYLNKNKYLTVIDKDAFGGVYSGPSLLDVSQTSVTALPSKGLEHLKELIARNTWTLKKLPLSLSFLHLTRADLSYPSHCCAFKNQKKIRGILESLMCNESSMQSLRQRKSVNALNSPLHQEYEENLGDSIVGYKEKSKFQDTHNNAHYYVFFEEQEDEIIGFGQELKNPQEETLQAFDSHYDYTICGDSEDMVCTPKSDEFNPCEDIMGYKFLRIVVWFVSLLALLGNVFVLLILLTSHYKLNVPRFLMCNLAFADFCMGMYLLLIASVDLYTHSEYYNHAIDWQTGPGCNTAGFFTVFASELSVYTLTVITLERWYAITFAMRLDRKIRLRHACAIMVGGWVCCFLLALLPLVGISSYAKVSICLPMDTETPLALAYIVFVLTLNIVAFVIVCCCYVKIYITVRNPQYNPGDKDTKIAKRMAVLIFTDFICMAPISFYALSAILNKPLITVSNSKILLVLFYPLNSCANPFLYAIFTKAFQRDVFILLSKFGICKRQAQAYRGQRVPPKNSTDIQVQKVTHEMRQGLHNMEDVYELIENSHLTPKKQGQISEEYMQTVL

On to `CCOc1cc(N)c(Cl)cc1C(=O)NCC1CN(Cc2ccc(F)cc2)CCO1` (stereo unspecified), for which the Potency result in [1], in [2], in assay [4], in assay [6], in assay [7] and in assay [8] was “inactive” in each case. For the same compound, the Potency entry in assay [11], in assay [12], in [13], in assay [14] and in assay [15] was “inactive” each time. The result in [3] was inactive. In addition, the Potency in assay [5], in assay [9] and in assay [10] was 16.9 µM (active) each time.
`CCc1c2c(nc3ccc(OC(=O)N4CCC(N5CCCCC5)CC4)cc13)-c1cc3c(c(=O)n1C2)COC(=O)[C@]3(O)CC`: the Potency entry in assay [1], in [4], in assay [16], in [6], in assay [7] and in assay [8] was “inactive” in each case. Besides, the Potency entry in assay [17], in assay [11], in [12], in assay [13] and in [14] was “inactive” each time. Moreover, the result in [3] was inactive. Besides, the Potency in [10] is 2.39 µM (active).
Turning to `CCOC(=O)c1ccccc1C`, the Potency result in assay [1], in [2], in assay [4], in assay [16], in assay [5] and in assay [6] was “inactive” throughout. Further, the Potency entry in assay [7], in assay [8], in [9], in [17], in assay [11] and in assay [12] was “inactive” in each case. Also, the Potency result in [13], in [14] and in assay [15] was “inactive” in each case. In addition, in assay [10], the max response was -14.1%.
Regarding `CNCCCC1c2ccccc2C=Cc2ccccc21`, the Potency result in assay [1], in assay [2], in assay [4], in assay [6] and in assay [9] was “inactive” in each case. The activity change, positive = activation in [18] was -23.5% [at 42.5 µM]. In addition, the Potency in assay [16] was 21.3 µM (active); in assay [10] it was 23.9 µM (active); in assay [12] it was 23.9 µM (active); in assay [13], 23.9 µM (active); in assay [14] it was 23.9 µM (active); in assay [15], 23.9 µM (active).
Consider `CC(C)CCCCCOC(=O)CCCCC(=O)OCCCCCC(C)C`, for which the Potency result in assay [19], in assay [2], in [4], in assay [20], in assay [16] and in assay [5] was “inactive” each time. Also, the Potency entry in [6], in [7], in [8], in assay [9], in assay [17] and in [11] was “inactive” each time. Also, the Potency result in assay [12], in assay [13], in assay [14] and in assay [15] was “inactive” each time. Moreover, the compound was called inactive in assay [3]. Also, in [18], the activity change, positive = activation is -6.86%. For the same compound, in [10], the max response was 3.71%.
On to `CC(C)CCCCCCOC(=O)CCCCC(=O)OCCCCCCC(C)C`, for which the Potency result in assay [19], in assay [2], in [4], in assay [16], in assay [5] and in assay [7] was “inactive” in each case. For the same compound, the Potency result in [8], in assay [9], in assay [12], in assay [13], in [14] and in [15] was “inactive” throughout. For the same compound, the compound was classed as inactive in assay [3]. Besides, in [10], the max response was 0.314%.
Take `CC(C)=CC=O`: the Potency result in assay [19], in [2], in [4], in assay [16], in assay [5] and in assay [6] was “inactive” throughout. The Potency entry in [7], in assay [8], in [9], in [17], in assay [11] and in assay [12] was “inactive” in each case. Besides, the Potency result in assay [13], in [14] and in assay [15] was “inactive” in each case. Further, the compound was called inactive in [3]. In addition, the max response in assay [10] is 12.5%.
